Here are results for 15 molecules from the supplement of paper PMC7156485.

Details in all cases: concentration: 10 µM; 24 h
Assay [1] has as its system HCC1569. As to the kind of experiment: cell number relative to DMSO (% of DMSO); higher = more cells (less growth inhibition / toxicity). The method in brief: (§1)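 Treatment: HCC1569 and TDF cells, 800 per well in 384-well plates with RPMI and 10% FBS, were given compounds at 10 µM for 24 h at 37 °C, in triplicate. Readout: after 3.7% formaldehyde fixation, cells were stained with a rabbit anti-H1.0 antibody, an AlexaFluor 647 secondary and DAPI. Reported values are H1.0 nuclear intensity or cell number as percent of the plate control, taken as the median of replicates, with positional smoothing for HCC1569.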

The test system of assay [2] is TDF. The assay is described as above. The method in brief:
as §1

Assay [3] concerns TDF. Nature of the assay: H1.0 immunofluorescence intensity relative to DMSO (% of DMSO); higher = stronger H1.0 induction, active = 120 or more. The method in brief:
as §1

Assay [4] has as its system HCC1569. As to the kind of experiment: H1.0 immunofluorescence intensity relative to DMSO (% of DMSO); higher = stronger H1.0 induction, active = 140 or more. The method in brief:
as §1
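Throughout, for H1.0 immunofluorescence intensity relative to DMSO: TDF is a line of transformed human dermal fibroblasts of mesenchymal origin.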
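Throughout, for cell number relative to DMSO: TDF denotes transformed human dermal fibroblasts of mesenchymal origin.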

With `CCc1nc(-c2cccc(C)c2)c(-c2ccnc(NC(=O)c3ccccc3)c2)s1`, the cell number is 88.3 in the assay with HCC1569 [1] and 84.4 in the assay with TDF [2]. In addition, the H1.0 immunofluorescence intensity with TDF [3] is 87.8 (inactive); in the assay on HCC1569 [4] it was 120 (inactive).
Take `NC(Cc1ccc(Cl)cc1)C(=O)O` (racemic): the cell number came to 101 in the assay with HCC1569 [1] and 106 with TDF [2]. In addition, the values for the H1.0 immunofluorescence intensity in the assay on TDF [3] and in the assay with HCC1569 [4] were 88.6 (inactive) and 87.6 (inactive), respectively.
The like results for `O=c1ccn(C2OC(COP(=O)([O-])OP(=O)([O-])O)C(O)C2O)c(=O)[nH]1.[Na+].[Na+]` (stereo not given) [Uridine 5'-diphosphate sodium] were, in that order, 105, 106, 95.6 (inactive) and 98.7 (inactive).
With `CC(=O)C(C)=NO` [2,3-Butanedione monoxime], the cell number was found to be 100 in the assay with HCC1569 [1] and 95.2 with TDF [2]. Moreover, the H1.0 immunofluorescence intensity with TDF [3] was 106 (inactive); in the assay with HCC1569 [4], 115 (inactive).
The like results for `CN1CCN(CCCN2c3ccccc3Sc3ccc(C(F)(F)F)cc32)CC1.Cl.Cl` [Trifluoperazine dihydrochloride] were, in that order, 87.3, 108, 107 (inactive) and 141 (active).
`C[N+]1(C)C2CC(OC(=O)C(O)(c3cccs3)c3cccs3)CC1C1OC12.[Br-]` (stereo not given) [Tiotropium Bromide]: the cell number turned out to be 105 with HCC1569 [1] and 97.1 with TDF [2]. Besides, the figures for the H1.0 immunofluorescence intensity with TDF [3] and with HCC1569 [4] were 95.7 (inactive) and 114 (inactive), respectively.
In the same order, the values of `Clc1ccc2c(c1)CCc1cccnc1C2=C1CCNCC1` [Desloratadine] are 98.1, 102, 109 (inactive) and 108 (inactive).
Regarding `Cc1ccc(C(=O)COC(=O)c2cccc(NC(=O)c3ccc([N+](=O)[O-])cc3[N+](=O)[O-])c2)cc1`, the results for the cell number with HCC1569 [1] and with TDF [2] were 76.5 and 67.7, respectively. For the same molecule, the values for the H1.0 immunofluorescence intensity with TDF [3] and in the assay on HCC1569 [4] were 110 (inactive) and 152 (active), respectively.
Turning to `COCCCOc1ccnc(CS(=O)c2nc3ccccc3[n-]2)c1C.[Na+]` (stereo not given), the cell number in the assay with HCC1569 [1] was 101; in the assay with TDF [2], 90.9. The H1.0 immunofluorescence intensity in the assay on TDF [3] is 103 (inactive); in the assay with HCC1569 [4] it was 106 (inactive).
As to `O=c1c(O)c(-c2ccc(O)c(O)c2)oc2cc(O)ccc12` [Fisetin], the cell number with HCC1569 [1] and with TDF [2] was 95.8 each time. The H1.0 immunofluorescence intensity was 96 (inactive) in the assay on TDF [3] and 101 (inactive) with HCC1569 [4].
For `COc1cc(-c2oc3cc(O)cc(O)c3c(=O)c2OC2OC(CO)C(O)C(O)C2O)cc(OC)c1O` (stereo not given) [Syringetine-3-glucoside], the cell number was 102 in the assay with HCC1569 [1] and 93 in the assay with TDF [2]. The results for the H1.0 immunofluorescence intensity in the assay on TDF [3] and in the assay on HCC1569 [4] were 101 (inactive) and 90.4 (inactive), respectively.
The like results for `CC(C)CC(NC(=O)C(O)C(N)Cc1ccccc1)C(=O)O.Cl` (stereo not given) [Bestatin hydrochloride] were, in that order, 101, 104, 96.3 (inactive) and 99.6 (inactive).
In the same order, the values of `O=C1NC(=O)C(c2ccccc2)(c2ccccc2)N1` [Phenytoin] are 104, 98.5, 95.8 (inactive) and 110 (inactive).
The like results for `Nc1nc(N)c2nc(-c3ccccc3)c(N)nc2n1` [Triamterene] were, in that order, 98.6, 112, 85.8 (inactive) and 102 (inactive).
Regarding `N[C@@H](Cc1ccc(F)cc1)C(=O)O` [p-Fluoro-L-phenylalanine], the cell number amounted to 104 with HCC1569 [1] and 102 with TDF [2]. Also, the H1.0 immunofluorescence intensity with TDF [3] was 93.4 (inactive); in the assay on HCC1569 [4] it was 106 (inactive).
